Compound activity (PubChem)
CaV13 FRET inh: Disruptors of the CACNA1D IQ motif to Ca2+-dependent inactivation inhibitor domain association, primary screening, Förster resonance energy transfer in intact living …. 0.098% of 340,000 active. HEK cells, CFP/YFP FRET ICDI-IQ, plate reader, 10 min; percent FRET-ratio fall versus neutral wells. inhibition, % at 12.3 µM;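 active = mean replicate inhibition of at least 30% and at least 1% of replicates passing that level; inconclusive = only one of the two criteria is met; inactive = neither criterion is met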;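 note: 0% = median of the neutral control wells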
IDE cell inh: human IDE inhibitors in live cells, primary screen, fluorescence polarization, HEK cells, FAbetaB substrate. Insulin-degrading enzyme (Homo sapiens), P14735. FAbetaB cleavage. inhibition, % at 5.59 µM. 0.41% of 320,000 active. AID 434962, 2010;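 active = percent inhibition above the average of all tested compounds plus 3 SD, set per screening campaign, cut at about 16% in these data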;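 note: IDE supplied by intact live HEK cells; FP after avidin binding of uncleaved biotin substrate so inhibition keeps polarization high; 0% = DMSO wells and 100% = 60 µM reference IDE inhibitor Ii1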
ALR H2O2 inh: inhibitors of human ALR sulfhydryl oxidase, primary screen, biochemical, H2O2 detection, HRP-luminol luminescence, single point | FAD-linked sulfhydryl oxidase ALR (Homo sapiens), P55789 | purified ALR, DTT oxidation | inhibition, % (no concentration beside the values) | 3.8% of 290,000 active | AID 485317, 2010;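 active = mean replicate inhibition above about 79%, with every replicate also reaching it, limit read from the data; inconclusive = only one of the two criteria met; inactive = mean below limit and not every replicate reaching it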
IDE act: human IDE activators in live cells, primary screen, fluorescence polarization, HEK cells, FAbeta-B substrate; FAbeta-B cleavage; 0% vehicle, 100% cell-free pure enzyme wells; activation, % at 5.96 µM; 0.073% of 340,000 active; AID 493087, 2011;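 active = activation above the mean of all tested compounds plus 3 SD, set per screening campaign, cut at about 17% in these data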
PolyA inh: polyadenylation inhibitors in yeast reporter cells, primary screen, luminescence, S. cerevisiae | S. cerevisiae SKY197-pL101 polyadenylation reporter, beta-gal luminescence; efflux-impaired pdr1/pdr3 knockout yeast; score 100 = 6 SD above DMSO | activity score, % at 12 µM | 0.02% of 300,000 active | AID 1875, 2009;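 active = lowest replicate activity score at least 50, where 100 means six control SD above control mean; inconclusive = lowest score under 50 but half or more replicates reach 50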;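 note: yeast exposed to compound for 9 h at 30 °C; higher score means more reporter readthrough which indicates perturbed polyadenylation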
PfM18AAP inh-1: PfM18AAP inhibitors, malaria aminopeptidase, primary screen, biochemical, QFRET, recombinant enzyme. M18 aspartyl aminopeptidase (Plasmodium falciparum 3D7). 1.2% of 290,000 active. inhibition, % at 7.35 µM. H-Glu-NHMec fluorogenic cleavage;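 active = inhibition above the campaign mean inhibition over all tested compounds plus 3 SD, cut at about 28% in these data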;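 note: 0% = plate median of test compound wells and 100% = 2 mM ZnCl2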
PfM18AAP inh-2: PfM18AAP inhibitors, malaria aminopeptidase, confirmation, biochemical, QFRET, recombinant enzyme, triplicate. shares compounds with PfM18AAP inh-1. H-Glu-NHMec fluorogenic cleavage. inhibition, % at 7.35 µM. 28% of 2,400 active. AID 2170, 2009;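 active = mean inhibition over replicate wells above the hit cutoff set for the earlier primary screen, cut at about 29% in these data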;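 note: 0% = median of test compound wells and 100% = 2 mM ZnCl2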
CTSL1 counter: cathepsin L1 inhibitors, retest, confirmation, counter-screen for PFM18AAP inhibitor project, biochemical, QFRET, triplicate; shares compounds with PfM18AAP inh-1; purified cathepsin L1, Z-Leu-Arg-MCA fluorescence; inhibition, % at 5.96 µM; 2,400 tested, under 10 active; AID 2178, 2009;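 active = average inhibition across replicates above the hit cutoff set in the earlier primary screen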;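 note: 0% = median of test compound wells and 100% = Z-Phe-Ala-diazomethylketone 1 µM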
Target sequence (P07711 whole entry, looked up): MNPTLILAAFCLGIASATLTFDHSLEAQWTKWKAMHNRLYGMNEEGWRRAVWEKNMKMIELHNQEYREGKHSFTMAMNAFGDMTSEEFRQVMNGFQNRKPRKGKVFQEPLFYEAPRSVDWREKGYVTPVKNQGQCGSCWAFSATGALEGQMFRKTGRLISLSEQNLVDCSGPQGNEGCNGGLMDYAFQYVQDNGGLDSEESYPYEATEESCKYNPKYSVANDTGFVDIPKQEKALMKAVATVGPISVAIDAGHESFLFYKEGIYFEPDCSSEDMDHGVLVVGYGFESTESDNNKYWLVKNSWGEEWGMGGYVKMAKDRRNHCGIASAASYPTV
Numbers without * were called inactive; ? = inconclusive; / = not tested or not shown. Rows were chosen to be rich in hits. Some 4.1% of all compounds tested hit in one or more screens of this group.

SMILES	CaV13 FRET inh	IDE cell inh	ALR H2O2 inh	IDE act	PolyA inh	PfM18AAP inh-1	PfM18AAP inh-2	CTSL1 counter
CC(C(=O)OCC(=O)c1ccc([N+](=O)[O-])cc1)N1C(=O)C2C3CCC(C3)C2C1=O (stereo not drawn)	-1	4	29	-4	-3	41*	-11	-1
Cc1ccc(-c2ccc(S(=O)(=O)Nc3cccnc3)cc2)cc1	-3	1	-18	1	-16	3	/	/
CCOC(=O)C1(CCCc2ccccc2)CCN(Cc2ccn[nH]2)CC1	-4	8	-8	-2	3	-1	/	/
CCN1/C(=C/c2ccc3cc(C)cc(C)c3[n+]2CC)Sc2cc(C)ccc21	-6	/	/	-186	/	10	/	/
COc1cc(-c2c(C#N)c(N)nc3[nH]c(=S)[nH]c(=O)c23)ccc1O	-4	-2	99*	2	-7	33*	21	7
CCNc1ccc(S(=O)(=O)N2CCOCC2)cc1NCC(=O)Nc1cccc(Br)c1	-9	/	/	/	/	/	/	/
Cc1nn(C)c(C)c1N1C(=O)c2cccc3c(N)ccc(c23)C1=O	-25	7	-19	12	/	8	/	/
O=C(Nc1cccc(Cl)c1)Nn1cnnc1	-3	0	8	-4	-7	67*	58*	-4
O=C(O)COCC(=O)Nc1ccc(OCCc2ccccc2)cc1	-3	12	-16	-2	-16	2	/	/
C=CCSc1nc2c(C(=O)OCC)nnn2c2ccccc12	-4	/	-3	2	-41	3	/	/
CCOC(=O)c1[nH]c2ccc(F)cc2c1NC(=O)c1ccccc1C(=O)O	-2	/	66	6	-99	33*	-34	3
COc1cc(NC(=O)NNC(=O)c2cc3occc3n2C)cc(OC)c1OC	-7	6	43	6	-7	60*	30*	-1
CC(=O)c1cccc(-c2ccnc3c2CC(C(=O)NCc2cccs2)O3)c1 (stereo not drawn)	-6	/	/	/	/	/	/	/
CCOc1c2ccc(C(=O)N[C@H](C)C3CCCCC3)cc2nn1CC	-10	-9	-5	5	-12	2	/	/
COc1cccc(OCC(=O)NNC(=O)c2ccc3ccccc3c2O)c1	-7	/	/	2	-6	37*	-17	-5
NC(=O)c1c(NC(NC(=O)c2ccco2)C(=O)c2ccc(Cl)cc2)sc2c1CCCC2 (stereo not drawn)	-5	7	-2	-4	3	38*	-22	1
CCOc1ccc(NC(=O)CN(C)C(=O)c2cn(-c3ccccc3)nc2-c2cccs2)cc1OCC	-6	/	-3	2	5	2	/	/
Cc1ccc(S(=O)(=O)Nc2nc(C)cc(NN)n2)cc1	-7	1	2	-8	6	40*	29*	-1
O=C(CNS(=O)(=O)c1ccccc1)NNC(=O)C(Cl)Cl	-5	0	0	2	-5	50*	27	9
O=C(NNC(=O)c1ccc2ccccc2c1O)Nc1ccc(F)cc1	/	-4	1	6	-7	34*	-3	3
NNc1nc(-c2ccccc2)nc2sc3c(c12)CCCC3	-3	2	-12	3	-20	32*	10	1
CC(=O)Oc1cccc(C(=O)Nc2ccc(NC(=O)c3cccs3)cc2)c1	-5	1	/	3	18	-16	/	/
COc1cc(/C=N/N2CCN(Cc3ccccc3)CC2)cc(OC)c1OC(C)=O	-5	-1	-23	2	2	36*	3	3
